# Activity calls are given as the source filed them.
# Assays:
# [1] = optical density shifts of acrAB sulA E. coli – strain DRC41, OD650, 48 h, E. coli filamentation inducer project, primary screen (AID 1152); settings: higher = more signal, called active from +8 up or from −8 down;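 further: E. coli MC1000 strain DRC41 lacking acrAB efflux pump and sulA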
# [2] = probe aLefty1 binding on compound microarray – biochemical, small-molecule microarray, 635/667 nm fluorescence, primary screen (AID 1153); settings: higher = more signal;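 further: score merges spot fluorescence with signal-to-noise ratio from the scanned slide images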
# [3] = plasmodial surface anion channel blockers, osmotic lysis – cell-based, P. falciparum Indochina, OD700, 1 h, primary screen (AID 1154); settings: P. falciparum Indochina infected RBC osmotic lysis, higher = more signal, called active from +8 up or from −8 down
# [4] = plasmodial surface anion channel blockers, osmotic lysis – cell-based, P. falciparum Indochina, OD700, 2 h, primary screen (AID 1155);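 further: lysis reports solute entry through the parasite surface anion channel PSAC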; settings: P. falciparum Indochina infected erythrocytes, higher = more signal, called active from +8 up or from −8 down
# [5] = changes in parasitized red cell lysis, either direction – P. falciparum Indochina, OD700, 3 h, PSAC antagonist project, primary screen (AID 1156); settings: P. falciparum-infected erythrocytes, osmotic lysis, higher = more signal, called active from +8 up or from −8 down
# [6] = plasmodial surface anion channel blockers, osmotic lysis – cell-based, P. falciparum Indochina, OD700, 18 h, primary screen (AID 1157); settings: P. falciparum Indochina infected erythrocytes, osmotic lysis OD700, 18 h; higher = more signal, called active from +8 up or from −8 down
# [7] = S6 kinase pathway phospho-S6 level changes – cell-based, A549, cytoblot, luminescence, serum-stimulated, primary screen (AID 1158); settings: 5 h, higher = more signal;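 further: serum-stimulated A549 lung adenocarcinoma cells; signal is phosphorylated S6 detected by cytoblot immunostaining with HRP secondary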
# [8] = target: NADPH oxidase 2 (Homo sapiens) (UniProt P04839); assay: compounds shifting NOX2 Amplex Red fluorescence – cell-based, HEK293-NOX2, PMA-stimulated, NOX inhibitor project, primary screen (AID 1159); settings: 45 min, higher = more signal, called active from +8 up or from −8 down; further: test concentration not given here
# [9] = target: NADPH oxidase 4 (Homo sapiens) (UniProt Q9NPH5); assay: compounds shifting NOX4 Amplex Red fluorescence – cell-based, HEK293-NOX4, tetracycline-induced, NOX inhibitor project, primary screen (AID 1160); settings: HEK293-NOX4, Amplex Red H2O2 fluorescence, 45 min; higher = more signal, called active from +8 up or from −8 down
# [10] = target: NADPH oxidase 5 (Homo sapiens) (UniProt Q96PH1); assay: compounds shifting NOX5 Amplex Red fluorescence – cell-based, HEK293-NOX5, NOX inhibitor project, primary screen (AID 1161); settings: HEK293-NOX5, ionomycin, 45 min, higher = more signal
# [11] = compound effects on lung adenocarcinoma cell viability – A549, calcein-AM fluorescence, 48 h, basal, profiling panel (AID 1162); settings: higher = more signal; further: test concentration not given here
# [12] = compound effects on differentiated 3T3-L1 adipocyte viability – cell-based, 3T3-L1 adipocytes, calcein-AM fluorescence, 48 h, basal, profiling panel (AID 1163); settings: 3T3-L1 adipocytes viability, higher = more signal; further: test concentration not given here
# [13] = compound effects on hepatocellular carcinoma cell viability – HepG2, calcein-AM fluorescence, 48 h, basal, profiling panel (AID 1164); settings: higher = more signal; further: test concentration not given here
# [14] = compound effects on multiple myeloma cell viability – MM1S, calcein-AM fluorescence, 48 h, basal, profiling panel (AID 1165); settings: higher = more signal;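 further: viability of MM1S multiple myeloma cells under basal unstimulated conditions; test concentration not given here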
# [15] = calcein-AM signal in unstimulated myeloma cells – cell-based, calcein-AM fluorescence, 48 h, PK04 Diversity Set, profiling panel (AID 1166); settings: RPMI8226 myeloma viability, higher = more signal;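 further: cells grown under basal conditions without added stimulus; test concentration not given here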
# [16] = JC-1 mitochondrial signal, unstimulated HepG2 cells – cell-based, JC-1 fluorescence, 24 h, 100 nL compound, profiling panel (AID 1167); settings: HepG2 mitochondrial potential, higher = more signal; further: test concentration not given here
# [17] = JC-1 mitochondrial signal, unstimulated adipocytes – cell-based, JC-1 fluorescence, 3T3-L1 adipocytes, 24 h, 100 nL compound, profiling panel (AID 1168); settings: JC-1 mitochondrial fluorescence, higher = more signal, called active from +8 up or from −8 down; further: test concentration not given here
# [18] = JC-1 mitochondrial signal, unstimulated myeloma cells – cell-based, JC-1 fluorescence, RPMI8226, 24 h, 100 nL compound, profiling panel (AID 1169); settings: JC-1 mitochondrial potential fluorescence, higher = more signal; further: test concentration not given here
# [19] = JC-1 mitochondrial signal, unstimulated MM1S myeloma – cell-based, JC-1 fluorescence, 24 h, 100 nL compound, profiling panel (AID 1170); settings: MM1S mitochondrial potential, higher = more signal; further: test concentration not given here
# [20] = resazurin metabolic signal in A549 cells – cell-based, resazurin fluorescence, 24 h, PK04 Diversity Set, profiling panel (AID 1171); settings: A549 viability, higher = more signal, called active from +8 up or from −8 down; further: test concentration not given here
# Chain of NADPH oxidase 5 (Homo sapiens) (Q96PH1 whole entry, looked up): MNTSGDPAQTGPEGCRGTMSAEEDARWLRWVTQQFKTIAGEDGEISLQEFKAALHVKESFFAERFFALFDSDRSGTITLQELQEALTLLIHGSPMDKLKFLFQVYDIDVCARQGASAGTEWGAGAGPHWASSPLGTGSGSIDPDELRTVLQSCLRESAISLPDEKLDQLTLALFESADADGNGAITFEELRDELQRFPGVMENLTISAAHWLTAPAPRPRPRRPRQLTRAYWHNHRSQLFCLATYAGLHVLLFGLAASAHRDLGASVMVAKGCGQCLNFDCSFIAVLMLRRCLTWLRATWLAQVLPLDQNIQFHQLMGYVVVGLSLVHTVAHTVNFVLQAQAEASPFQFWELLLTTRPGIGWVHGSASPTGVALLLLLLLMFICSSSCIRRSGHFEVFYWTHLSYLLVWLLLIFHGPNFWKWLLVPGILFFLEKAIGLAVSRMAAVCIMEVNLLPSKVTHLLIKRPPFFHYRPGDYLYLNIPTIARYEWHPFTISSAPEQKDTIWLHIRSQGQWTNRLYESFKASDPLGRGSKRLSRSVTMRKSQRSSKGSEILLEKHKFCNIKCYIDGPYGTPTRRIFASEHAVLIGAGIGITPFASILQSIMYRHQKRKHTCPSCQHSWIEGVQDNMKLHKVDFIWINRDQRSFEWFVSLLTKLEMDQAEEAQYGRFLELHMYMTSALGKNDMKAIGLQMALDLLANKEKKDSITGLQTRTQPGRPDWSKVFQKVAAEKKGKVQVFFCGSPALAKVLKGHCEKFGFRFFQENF
# Chain of NADPH oxidase 2 (Homo sapiens) (P04839 whole entry, looked up): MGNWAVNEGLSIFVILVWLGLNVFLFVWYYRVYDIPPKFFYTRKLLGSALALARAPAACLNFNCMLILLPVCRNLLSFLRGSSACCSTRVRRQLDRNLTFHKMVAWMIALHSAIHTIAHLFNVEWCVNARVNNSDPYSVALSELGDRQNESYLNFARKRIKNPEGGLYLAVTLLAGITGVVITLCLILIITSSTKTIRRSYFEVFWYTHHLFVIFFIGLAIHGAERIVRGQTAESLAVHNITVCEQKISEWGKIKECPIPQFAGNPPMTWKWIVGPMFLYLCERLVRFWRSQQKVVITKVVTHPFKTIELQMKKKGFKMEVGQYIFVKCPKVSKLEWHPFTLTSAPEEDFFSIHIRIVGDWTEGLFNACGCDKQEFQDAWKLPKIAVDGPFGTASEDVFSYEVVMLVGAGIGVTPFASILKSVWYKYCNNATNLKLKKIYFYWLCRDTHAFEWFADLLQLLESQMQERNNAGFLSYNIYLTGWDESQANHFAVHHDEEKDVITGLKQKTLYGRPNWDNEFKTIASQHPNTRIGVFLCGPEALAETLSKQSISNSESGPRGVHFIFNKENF
# Chain of NADPH oxidase 4 (Homo sapiens) (Q9NPH5 whole entry, looked up): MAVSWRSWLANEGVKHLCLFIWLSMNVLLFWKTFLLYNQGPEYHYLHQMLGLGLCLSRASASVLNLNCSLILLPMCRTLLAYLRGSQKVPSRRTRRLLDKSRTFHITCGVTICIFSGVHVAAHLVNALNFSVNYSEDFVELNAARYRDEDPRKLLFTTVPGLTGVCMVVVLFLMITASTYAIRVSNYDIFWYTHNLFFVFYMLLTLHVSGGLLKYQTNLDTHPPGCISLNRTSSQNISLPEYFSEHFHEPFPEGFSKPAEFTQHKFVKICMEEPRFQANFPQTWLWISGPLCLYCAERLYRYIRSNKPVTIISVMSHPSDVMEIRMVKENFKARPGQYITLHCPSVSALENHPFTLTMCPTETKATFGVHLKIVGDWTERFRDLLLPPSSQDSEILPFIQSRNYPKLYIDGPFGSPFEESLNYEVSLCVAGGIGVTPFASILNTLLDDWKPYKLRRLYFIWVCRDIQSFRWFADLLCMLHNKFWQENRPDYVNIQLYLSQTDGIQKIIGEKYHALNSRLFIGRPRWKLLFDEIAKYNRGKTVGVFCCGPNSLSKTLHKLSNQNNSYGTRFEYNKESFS
Compound,z-score [1],composite z-score [2],z-score [3],z-score [4],z-score [5],z-score [6],z-score [7],z-score [8],z-score [9],z-score [10],z-score [11],z-score [12],z-score [13],z-score [14],z-score [15],z-score [16],z-score [17],z-score [18],z-score [19],z-score [20]
CO[C@@H]1COC(=O)[C@@H]2CCCN2C(=O)[C@@H](C)COC(=O)CCC[C@H]1C,-0.476 (inactive),-0.241,-0.238 (inactive),-1.48 (inactive),-0.0716 (inactive),-2.21 (inactive),2.43,-0.634 (inactive),0.0989 (inactive),0.43,-0.0294,-0.0132,0.586,-0.407,0.498,-0.189,-2.2 (inactive),-0.0065,-1.2,-1.07 (inactive)
COc1ccc2c(c1)O[C@@H](c1cccc(C(F)(F)F)c1)[C@H](O)C2=O,0.706 (inactive),0.0328,2.08 (inactive),0.18 (inactive),1.19 (inactive),0.347 (inactive),1.15,0.00989 (inactive),0.123 (inactive),-0.44,0.759,-0.941,-0.294,-0.277,1.29,-1.25,0.0155 (inactive),-0.239,-0.724,-0.536 (inactive)
CCc1cc2c(nc1CC)CCN(CCC(C)=NOC(C)CN1CCCCc3nc(C)c(C)cc31)C2 (stereo not given),-1.74 (inactive),0.131,5.84 (inactive),0.499 (inactive),1.54 (inactive),0.539 (inactive),-0.408,-3.06 (inactive),-3.1 (inactive),-2.84,0.115,0.97,0.101,-2.89,-0.51,6.12,-1.02 (inactive),-0.39,-0.104,0.639 (inactive)
CCOC(=O)CCN1C(=O)[C@H]2[C@H]3[C@H](O)[C@H](O)CC(=NO[C@@H]4O[C@H](CO)[C@@H](O)[C@H](O)[C@H]4O)[C@@H]3CC[C@H]2C1=O,0.998 (inactive),0.121,3.62 (inactive),0.155 (inactive),1.31 (inactive),0.82 (inactive),-0.235,-2.95 (inactive),0.332 (inactive),-2.16,0.816,-0.0641,1.19,-0.269,0.238,-0.0782,-0.0421 (inactive),0.577,-1.45,-0.765 (inactive)
COC(=O)[C@@H]1CC[C@H](C)[C@@H](c2ccc(Br)cc2)N1,-0.824 (inactive),-0.0879,-0.452 (inactive),-0.219 (inactive),-0.772 (inactive),-0.0454 (inactive),-0.0984,1.62 (inactive),-1.48 (inactive),-0.595,0.23,0.309,-0.183,0.125,0.0204,-0.0948,-0.644 (inactive),-0.295,0.214,-0.284 (inactive)
CC(C)=NOC(C)CN1CCCc2nc(C)c(C)cc21 (stereo not given),-0.477 (inactive),-0.012,0.421 (inactive),0.774 (inactive),0.175 (inactive),0.539 (inactive),-0.558,-0.369 (inactive),-0.141 (inactive),-0.281,0.755,-0.588,0.272,-0.237,0.0977,0.0197,-0.24 (inactive),-0.416,0.226,-0.373 (inactive)
CCN1C(=O)[C@H]2[C@H]3[C@H](O)[C@H](O)CC(=NNC(=O)OCc4ccccc4)[C@@H]3CC[C@H]2C1=O,-0.0098 (inactive),0.122,-0.0022 (inactive),-0.51 (inactive),-0.698 (inactive),-0.0637 (inactive),-0.376,0.424 (inactive),0.525 (inactive),0.296,-0.0627,0.0682,-0.131,-0.0309,0.718,-0.653,-1.19 (inactive),-0.118,-0.458,-0.32 (inactive)
C#CCCCON=C1C[C@@H](O)[C@@H](O)[C@@H]2[C@@H]3C(=O)N(C[C@@H]4CCCO4)C(=O)[C@@H]3CC[C@H]12,-0.25 (inactive),-0.293,0.515 (inactive),0.189 (inactive),-0.0365 (inactive),0.0603 (inactive),0.591,-0.635 (inactive),-1.68 (inactive),-1,-0.549,-0.614,-1.28,0.266,0.0556,-0.241,-0.792 (inactive),0.489,-0.149,0.019 (inactive)
CCN1C(=O)[C@H]2[C@H]3[C@H](O)[C@H](O)CC(=NOCC=C(C)CCC=C(C)C)[C@@H]3CC[C@H]2C1=O,-1.27 (inactive),-0.22,1.17 (inactive),0.579 (inactive),0.0742 (inactive),0.134 (inactive),-0.23,1.56 (inactive),0.207 (inactive),-1.06,-0.0234,0.28,-0.196,-0.701,0.203,-0.731,-1.56 (inactive),-0.321,0.355,0.298 (inactive)
CC(C)(C)N1C(=O)[C@H]2[C@H]3[C@H](O)[C@H](O)CC(=NOC[C@@H](O)COCc4ccco4)[C@H]3CC[C@H]2C1=O,0.0965 (inactive),0.21,1.18 (inactive),-0.423 (inactive),0.0556 (inactive),0.33 (inactive),-0.159,0.119 (inactive),0.0791 (inactive),0.188,-0.0309,0.676,0.082,0.406,-0.139,-0.368,0.856 (inactive),-0.631,-0.914,-0.679 (inactive)
COC(OC)[C@@H](C)[C@H](OC)[C@@H](C)[C@H](OC)c1ccccc1,0.215 (inactive),-0.235,-0.271 (inactive),-0.947 (inactive),-0.75 (inactive),-1.06 (inactive),1.67,0.491 (inactive),0.153 (inactive),0.577,2.22,0.159,0.568,-0.569,0.692,0.348,-0.14 (inactive),0.404,1,-0.996 (inactive)
COC(=O)[C@H](Cc1ccccc1)NC(=O)[C@@H](C)CO,-0.388 (inactive),0.174,0.0772 (inactive),-0.824 (inactive),0.811 (inactive),-1.87 (inactive),1.92,0.966 (inactive),0.185 (inactive),-2.94,-0.457,0.802,-0.196,-2.56,-2.56,0.892,-0.218 (inactive),-0.186,-0.209,-0.234 (inactive)
O=C1[C@H]2CCn3c(=O)n(-c4ccccc4)c(=O)n3[C@H]2[C@H](O)[C@@H]2O[C@H]12,-0.323 (inactive),-0.391,-0.132 (inactive),0.105 (inactive),0.337 (inactive),0.304 (inactive),-0.236,-1.3 (inactive),-0.584 (inactive),0.423,0.0313,-0.226,-0.352,-1.32,-0.19,-0.237,-0.169 (inactive),-0.104,-0.351,-0.331 (inactive)
C=C(C)C(=O)OC[C@H]1CN2[C@@H](CC[C@@H](C)[C@@H]2c2ccc(Br)cc2)C(=O)O1,-1.41 (inactive),-0.143,3.08 (inactive),-0.0269 (inactive),-0.691 (inactive),-0.196 (inactive),0.861,-1.81 (inactive),0.0898 (inactive),-1.61,0.824,0.278,1.33,0.244,-1.34,0.393,-0.142 (inactive),-0.521,-0.197,0.634 (inactive)
O=C1C2=CC[C@H]3C(=O)N(C[C@@H]4CCCO4)C(=O)[C@H]3[C@H]2[C@H](O)[C@@H]2O[C@H]12,0.194 (inactive),-0.0969,-0.303 (inactive),0.59 (inactive),-0.2 (inactive),0.108 (inactive),0.177,-1.35 (inactive),-0.219 (inactive),0.271,0.144,-0.579,-0.228,-3.11,-3.32,-0.549,0.465 (inactive),-0.836,-3.04,-0.824 (inactive)
C=CCOCC1CN2[C@@H](CC[C@@H](C)[C@@H]2c2ccc(Br)cc2)C(=O)O1 (stereo not given in full),0.298 (inactive),-0.147,0.517 (inactive),0.456 (inactive),-1.14 (inactive),0.247 (inactive),-0.665,0.286 (inactive),-0.604 (inactive),-2.74,0.124,0.312,0.289,-0.268,-0.0306,0.506,-0.809 (inactive),-0.207,0.672,0.743 (inactive)
CCOC(=O)[C@H](CC(C)C)NC(=O)CCC1CC(OC(=O)NCc2ccc3c(c2)OCO3)CC2(CCCC(COC(=O)NCc3ccccc3)O2)O1 (stereo not given in full),-0.729 (inactive),0.0004,7.67 (inactive),0.795 (inactive),-0.626 (inactive),0.297 (inactive),-0.251,-0.398 (inactive),0.47 (inactive),0.202,-0.547,-0.654,-1.38,-3.45,-1.58,-0.439,0.195 (inactive),0.0575,0.277,1.06 (inactive)
COc1cccc([C@H]2Oc3ccc(OC)cc3C(=NO[C@@H](C)c3cc(-c4c(C)cc(C)cc4C)no3)[C@@H]2O)c1,-1.74 (inactive),-0.0061,5.05 (inactive),1.38 (inactive),-0.0548 (inactive),0.907 (inactive),-0.902,0.314 (inactive),0.21 (inactive),-0.577,-0.744,-0.583,-1.08,-1.38,-0.845,-2.54,-2.31 (inactive),0.118,0.463,0.321 (inactive)
